About 13,000 (27%) of roughly 48,000 compounds showed an effect of 50% or more. The list shows a part of the results.
Test system: Wolbachia pipientis
Test: Anti-Wolbachia Cell-Based Screen
Format: functional
Set-up: scale not given: in the data most compounds retested in dose-response had high values
Conditions: 5 µM

Compound	Percent Effect
Cc1cccc(CCC(=O)N2CCOCC2c2c(C)n[nH]c2C)c1 (stereo not given)	9.952%
CCN1CCCN(c2ncccc2C(=O)N2CCCCC2)CC1	-13.17%
CCc1c(NCc2cccnc2)cnn1CC(C)C	-15.31%
Cc1cc(N2CCCN(C(C(=O)O)c3cccc(C)c3F)CC2)ccn1 (stereo not given)	1.101%
CCN(Cc1ccoc1)c1ncc(S(N)(=O)=O)s1	-17.75%
Cc1ccc(NC2CCN(C(=O)COCC3CC3)CC2)nn1	115.7%
Cc1ccc(=O)n(CC2(O)CCN(Cc3cnc(C)nc3)CC2)n1	-9.776%
Cc1nn(C)c2nc(-c3ccccn3)nc(NC[C@@H]3CCCO3)c12	-8.15%
Cc1nc(CN(C)S(=O)(=O)c2ccccc2C(F)(F)F)no1	2.399%
Cc1cnc(-c2cccc(-c3ccn(CCCO)n3)c2)nc1N(C)C	89.78%
Cc1cc(O)cc(=O)n1CCCC(=O)Nc1n[nH]c2cc(Br)ccc12	109.7%
CC(C(=O)NC1(C#N)CCCCC1)N1CCc2c(ncn2C2CC2)C1 (stereo not given)	2.173%
CCn1nc(C(C)C)cc1C(=O)N1CCOc2ccc(OC)cc21	10.42%
N#CC1(NC(=O)COc2cc(Cl)cc(Cl)c2)CCOCC1	-7.839%
O=C(Nc1ccc(-c2cscn2)cc1)C1CCCN(Cc2ccon2)C1 (stereo not given)	-5.748%
CC(C)Oc1cccc(Cc2nc3c([nH]2)CCCNC3=O)c1	11.57%
CCN(CCN1CCCCCC1)C(=O)c1cnc(-c2cccnc2)nc1	-4.892%
COCC(=O)N1CCC2(C1)c1ccccc1S(=O)(=O)N2CCC(C)C (stereo not given)	110.5%
CN(C)c1ccc(CC(=O)N[C@@H]2CCNC[C@H]2O)cc1	-6.485%
CC(C)C(=O)N1CCC(NC2CCSCC2)C1 (stereo not given)	-5.859%
CC1CCCCN1Cc1ccc(-c2ccccc2C(=O)O)cc1 (stereo not given)	-6.204%
Cc1ccccc1CN(CCN(C)C)C(=O)c1ccc2nccn2c1	-23.59%
CNc1cnc(CC2COCCN(Cc3ccccc3)C2)cn1 (stereo not given)	100%
COc1ccc2c(c1)CC(C1CCOCC1)N(C(=O)c1cnccn1)C2 (stereo not given)	143.6%
O=C(Cc1cccnc1)NC1CCCN(CCCc2ccccc2)C1 (stereo not given)	124.1%
Cc1ccc(-c2ccc(C(=O)NCC(N)=O)c(F)c2)cc1	-9.702%
Cc1ccc(CCN[C@@H]2c3ccccc3C3(CCNCC3)[C@H]2O)s1	-1.865%

Compound	Percent Effect
COc1cccc2c1OCC(C(=O)NCCc1nnc(C)s1)C2 (stereo not given)	6.125%
Cc1ccsc1CNC(=O)CC1CN(C(=O)OC(C)(C)C)C1	-25.18%
CCN1CCC2(C=C(C(=O)N(C)C)c3ccccc32)CC1.O=C(O)C(F)(F)F	130.6%
Cc1ccc(N2CC[C@@H]3[C@@H]2CCN3C(=O)Cc2cccs2)nn1.O=C(O)C(F)(F)F	109.8%
O=C1CCOC[C@]2(CN(Cc3ccccc3)C[C@H]2c2ccccc2)N1	85.32%
Cc1ccc(N2CC3(CCN(Cc4nccn4C)C3)CC2=O)s1.O=C(O)C(F)(F)F (stereo not given)	20.39%
Cc1cc(-c2cnc(NC3CCCC3)nc2-c2ccoc2)on1	77.66%
CC(C)N1CCO[C@@H]2CN(S(=O)(=O)c3cccs3)CC[C@@H]2C1.O=C(O)C(F)(F)F	96.63%
CCc1ccc(C(NC(=O)CN(C)S(C)(=O)=O)C(C)(C)C)o1 (stereo not given)	-2.175%
Cc1ccc(OCC(=O)NS(=O)(=O)c2c(C)noc2C)cc1C	20.27%
Cc1nc(C)c(C(=O)NCCNC(=O)c2ccc(F)cc2F)s1	5.73%
COC(=O)CC1CN(Cc2c(Cl)ccc3cccnc23)CCO1 (stereo not given)	-2.588%
Cn1cnnc1S(=O)(=O)C1CCN(C(=O)c2ccco2)CC1	9.772%
Cc1nccc(CNC(=O)N2CCN(Cc3ccccc3)C[C@H]2C)n1	-2.521%
CC(C)COCC(NC(=O)c1cccnc1)c1ccco1 (stereo not given)	-0.4808%
C=C(C)CN1CCC(n2cc(C3CCCC3)nn2)CC1	14.96%
Cn1nc(C2CN(C(=O)c3cscn3)C2)c2nccnc21	-8.374%
CS(=O)(=O)NCC1CCCCN1C(=O)c1csc(-c2ccsc2)n1 (stereo not given)	11.05%
CC(NC(=O)c1cccnc1N(C)C)c1ccccc1Cl (stereo not given)	5.567%
CCN(CCc1nc2cc(C)ccc2[nH]1)C(=O)[C@@H](N)CCSC	1.745%
CCC1CN(C)c2ccccc2CN1C(=O)c1c[nH]c(=O)cc1C (stereo not given)	123.4%
NC(=O)COc1ccc(C(=O)NCCc2ccco2)cc1	-0.9721%
CCN(Cc1cnn(C)c1)S(=O)(=O)c1ccc(NC(C)=O)cc1	-1.303%
Cc1nc(NC(=O)OC(C)(C)C)sc1C(=O)O	0.0995%
CN(C)CCn1ccnc1C1CCN(C(=O)CCc2ccncc2)CC1	-7.346%
Cc1nc(C)n(CC2CCCCN2CCC(=O)Nc2cc(C)on2)n1 (stereo not given)	5.676%
O=C(NCCOc1ccc(C(F)(F)F)cn1)c1ccoc1	0.7109%

Compound	Percent Effect
Cc1n[nH]c(C)c1-c1cc(-c2ccc[nH]2)nc(N)c1C#N	119.5%
CC(C)NCc1nc(-c2ccc3c(c2)OCO3)c[nH]1.Cl.Cl	8.786%
N#Cc1cccc(OCC(=O)N(Cc2ccsc2)C2CC2)c1	-11.35%
O=C(Nc1cnn(CCN2CCOCC2)c1)c1ccccn1	-4.684%
CCc1nc(CN2CCCC(N(C)Cc3cnc(C)s3)C2)no1 (stereo not given)	-6.39%
Cc1nn2cccnc2c1C(=O)N1CCCC(n2ccnc2)C1 (stereo not given)	4.541%
Cc1c(C(=O)NC2CCCC2)nnn1-c1ccccc1	-16.4%
CCCNc1nc(CS(=O)(=O)c2ccccc2)cs1	-6.524%
Cc1ccc(-c2nc(CNC(C)CCO)[nH]c2-c2ccccn2)cc1 (stereo not given)	0.0278%
O=C(NCC1CC1)C1CN(Cc2cccs2)Cc2ccnn2C1 (stereo not given)	124.8%
CN(CC1(CO)CCCC1)c1nc2c(c(=O)[nH]1)Cc1ccccc1OC2	6.752%
COC(=O)c1ccoc1CN(C)CC(=O)NC1CC1	113.9%
O=C(c1ccccn1)N1CCCC(c2nccn2Cc2ccncc2)C1 (stereo not given)	-10.11%
Cl.O=C(NCCn1nc(C2CCNC2)c2cccnc21)C1CC1 (stereo not given)	104.4%
Cc1ccsc1CN(C)c1nc2c(cnn2C(C)(C)C)c(=O)[nH]1	-15.84%
Cc1ccn(-c2ccccc2NCc2cscn2)n1	-9.752%
COc1cccc(NC(=O)N(CCO)Cc2ccsc2)c1	1.126%
Cc1ccc(C2CSCCN2CCS(C)(=O)=O)cc1 (stereo not given)	-9.324%
CC(C)(C)S(=O)(=O)CCNC(=O)NCCCc1cccc(F)c1	22.42%
CN1CCN(S(C)(=O)=O)c2cc(F)ccc21	-2.725%
O=c1[nH]c(-c2ccncc2)ncc1-c1ccnc(NC2CCCCC2)n1	85.21%
COC(=O)CC1CCCCN1CC(=O)Nc1ccc(F)cc1Cl (stereo not given)	107.7%
CS(=O)(=O)CCNCc1ccc(OCc2cscn2)cc1	-7.403%
COc1ccc(F)cc1C[S+]([O-])CC(=O)NCc1ccccc1C (stereo not given)	4.028%
Cc1ccccc1CS(=O)(=O)Cc1nc(C2CC2)no1	-6.253%
NC(=O)c1nc(-c2ccc(Cl)cc2Cl)oc1N	118.4%
Cc1nccn1CCC1CCCCN1Cc1cccc(CCN)c1 (stereo not given)	-7.51%

Compound	Percent Effect
c1cnc(-c2cnc(N3CCSCC3)nc2C2CCCO2)cn1 (stereo not given)	-3.576%
CC1CN(C)c2ccccc2CN1C(=O)c1ccc[nH]1 (stereo not given)	-9.61%
COc1cc2ncn(Cc3ncc[nH]3)c(=O)c2cc1OC	88.22%
CC(C)Cc1noc(CN2CCOC(Cn3cncn3)C2)n1 (stereo not given)	-1.295%
Cn1cc(C(=O)NC2CCN(C(=O)NCC3CCSCC3)CC2)cn1	-0.1776%
O=C(c1ccc[nH]1)N1CCc2ccc(S(=O)(=O)N3CCOCC3)cc2C1	99.23%
NCCc1nc(N[C@@H](CO)c2ccccc2)c2ccccc2n1	20.3%
CC(C)C(=O)Nc1ncn(Cc2cccc(Br)c2)n1	13.22%
CCN1CCC(CNCc2c[nH]nc2C(C)(C)C)C1.Cl (stereo not given)	95.83%
CS(=O)(=O)CCN1CC(c2ccccc2)(c2ccccc2)CCC1=O	-17.1%
O=C(CN1C(=O)CCC1=O)N1CCC(S(=O)(=O)Cc2ccco2)CC1	3.229%
CN(C)S(=O)(=O)N1CCCC(c2cccc(Cc3ccc(F)cc3)n2)C1 (stereo not given)	101%
CCc1nc(C2CCCN(C(=O)c3ccc4c(c3)nnn4C)C2)no1 (stereo not given)	5.742%
Cc1ccsc1CN1CCn2c(COc3cccnc3)cnc2C1C.O=C(O)C(F)(F)F.O=C(O)C(F)(F)F (stereo not given)	105.4%
COc1ccc(/C=C/CN2CCN(c3nccnc3C)CC2)cc1	1.299%
Cc1csc(N2CCN(C(=O)CCc3ccccn3)CC2)n1	1.737%
CC1CN(c2ncnc3cccc(F)c23)CCO1 (stereo not given)	-3.165%
O=C(NCc1nnc2n1CCC2)N(Cc1ccc(F)cc1)C1CC1	-6.428%
COc1ccc(S(=O)(=O)NCC(c2cccn2C)N(C)C)c(C)c1 (stereo not given)	5.566%
COCc1ncn2c1CN(C(=O)c1cccc3cccnc13)CC2.O=C(O)C(F)(F)F	103%
CC(C)n1cc2cc(NC(=O)Cn3cnnn3)ccc2n1	0.8884%
CC(C)CS(=O)(=O)CC(=O)N1CCCC1c1noc(C2CC2)n1 (stereo not given)	-6.47%
COC(=O)c1sccc1S(=O)(=O)N1CCC(Oc2cccnn2)CC1	13.23%
CC(=O)N1CCN(C(=O)NCc2csc(Br)c2)CC1	1.629%

Reference: ChEMBL document CHEMBL3988442, “University of Dundee, Small-Polar-MMV Screening Library” (2021)
